In PubChem BioAssay AID2547 (National Center for Advancing Translational Sciences (NCATS), 2010):
Some of the results follow. Results filed as inconclusive are left out. Activity calls are given as the source filed them. Calls follow the shape of the dose curve; as a rule, active = well fitted inhibition curve with a large enough effect; inconclusive = small, poorly fitted or top-dose-only effect; inactive = flat fitted curve, though single readings scatter.

test: Secondary Assay for Inhibitors of Human Galactokinase (GALK): HEK-293 Cell Viability Assay; conditions: HEK-293 viability, ATP luminescence (CellTiter-Glo), 24/48 h; series mostly up to 46.1 µM; activity change, negative = cytotoxicity: at the top concentration
Experimental: NIH Molecular Libraries Probe Production Centers Network [MLPCN] NIH Chemical Genomics Center [NCGC] MLPCN Grant: R03 MH085689-01 Assay Submitter (PI): Kent Lai (University of Utah School of Medicine, 50 N Mario Capecchi Drive, Salt Lake City, UT 84132) NCGC Assay Overview Cytotoxicity of the active compounds in the GALK qHTS screen (AID 1868) was assessed using the CellTiter-Glo Luminescent Cell Viability Assay kit (Promega, USA) in the HEK-293 (ATCC) cell line. CellTiter-Glo measures the intracellular ATP present in metabolically active cells using Ultra-Glo as the luciferase to detect ATP levels. In brief, the luciferase in the buffer catalyzes the oxidation of luciferin to oxyluciferin and light which is dependent on ATP. […] Wells treated with various concentrations of cycloheximide (Sigma) and DMSO, and wells with media alone were used as positive and negative controls, respectively. […] [1] http://www.promega.com/tbs/tb288/tb288.pdf
NCGC Assay Protocol Summary: HEK-293 cells were grown in a flask up to 80% confluence. Cells were trypsinized, washed, and resuspended in MEM Eagle + 10% FBS + 1% pen-strep media at a concentration of 120 cells/uL. Five uL/well of cell solution was dispensed into a 1536-well assay plates (Greiner, solid white medium-binding plates) with Aurora Discovery BioRAPTR Flying Reagent Dispenser (FRD; Beckton-Dickenson). Cells were pre-incubated at 37 degree Celsius, 5% CO2 for four hours. Compound and control solutions (23nL) were then transferred to the assay plate using the Kalypsys 1536-pin tool. Assay plates were re- incubated at 37 degree Celsius, 5% CO2. After 24 or 48 hours, five uL of CellTiter Glo detection reagent was added. Luminescence signal was read with Perkin Elmer ViewLux plate reader after 30 min room temperature incubation.
% is scaled to controls: 0 for no effect and ±100 for the full control effect; potency is read from the fitted curve at half-maximal effect.

Row | SMILES | activity change, negative = cytotoxicity | Potency
1 | COc1cccc2cc(-c3cc(=O)oc4cc(C)c(O)cc34)oc12 | 3.01% (inactive) | 
2 | O=C1Nc2ccc([N+](=O)[O-])cc2C1=Nc1cccc(CO)c1 | -8.73% (inactive) | 
3 | N#C/C(=C(/O)Cc1cccc2ccccc12)c1nc2ccccc2s1 | -2.32% (inactive) | 
4 | CCS(=O)(=O)C1=NSC2=NC(=O)/C(=C\c3ccc(OS(=O)(=O)c4ccccc4)cc3)C(=N)N21 | 2.94% (inactive) | 
5 | CCOC(=O)c1c(C)[nH]c2c1-c1ccccc1C(=O)C2=O |  | 11.2 µM (active)
6 | O=C1CCCC2=C1[C@@]1(CCC(c3ccccc3)C1)N=C(Nc1nc3ccccc3o1)N2 (some centres undefined) | -26.3% (inactive) | 
7 | N#Cc1c(N2CCCCC2)nc(N)c2c(N)nc(SCC(=O)O)cc12 | -0.364% (inactive) | 
8 | O=C(Nc1nnc(S(=O)(=O)N2CCOCC2)s1)c1cccc(Br)c1 | -11% (inactive) | 
9 | Oc1c(Cl)cc(Cl)c(Cl)c1Cc1c(O)c(Cl)cc(Cl)c1Cl |  | 7.91 µM (active)
